Source: PubChem BioAssay
NALP3 yeast inh: NALP3 inflammasome inhibitors in reconstituted yeast, primary screen, luminescence, uHTS | Yeast reconstituted NLRP3/ASC/caspase-1, beta-gal luminescence, 24 h | inhibition, % at 10 µM | 330,000 tested, 0.39% active;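 active means inhibition of 50% or more; inactive means inhibition below 50%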;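 further: plate controls were induced DMSO wells for no effect and uninduced yeast grown without galactose for full effect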
SKKanGAS inh: S. pyogenes SKKanGAS growth inhibitors in kanamycin, primary screen, streptokinase expression inhibitor project, SKKanGAS strain, BacTiter-Glo luminescence. 300,000 tested, 1.3% active. inhibition, % at 7.5 µM. 6 h;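 active means mean replicate score, as percent of positive control median, at least 50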;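 further: strain carries kanamycin resistance gene driven by streptokinase promoter and grows in 40 µg/ml kanamycin; loss of luminescence reflects streptokinase promoter inhibition or plain growth inhibition; 0% = median of DMSO wells and 100% = positive control at its reference dose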
PfHsp90 set2: growth inhibition of PfHsp90-expressing yeast, primary screen, antimalarial PfHsp90 inhibitor project, S. cerevisiae, BacTiter-Glo luminescence, single point, set 2; BacTiter-Glo ATP, 48 h; yeast lacking PDR1 and PDR3 efflux regulators; inhibition, % at 9.4 µM; 310,000 tested, 0.32% active; AID 504621, 2011;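 active means every replicate shows inhibition above about 80%, whatever the replicate mean, limit read from the data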;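 further: 0% = DMSO neutral controls and 100% = 20 µM radicicol positive controls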
TIM10 inh: growth inhibitors of isogenic TIM10 control yeast, primary screen, counter-screen for tim10-1 yeast inhibitor project, luminescence, uHTS. S. cerevisiae TIM10 strain growth, BacTiter-Glo luminescence, 24 h. inhibition, % at 10 µM. 330,000 tested, 1.4% active. AID 463195, 2010;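 active means inhibition of 40% or more at the single tested concentration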;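 further: wild-type TIM10 isogenic control strain grown at permissive 25 °C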
tim23-1 inh: growth inhibitors of tim23-1 mutant yeast, primary screen, luminescence, uHTS. S. cerevisiae tim23-1 growth, BacTiter-Glo luminescence, 24 h. inhibition, % at 20 µM. 330,000 tested, 1.3% active;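 active means growth inhibition of the mutant yeast at or above 50%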;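 further: temperature-sensitive mutant grown at 25 °C; plate controls were DMSO-treated mutant yeast for no effect and medium wells lacking yeast for full effect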
tim10-1 inh: growth inhibitors of tim10-1 mutant yeast, primary screen, luminescence, uHTS; S. cerevisiae tim10-1 ts strain growth, BacTiter-Glo, 24 h; 330,000 tested, 2.2% active; inhibition, % at 20 µM; AID 463190, 2010;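 active means inhibition of at least 40%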;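 further: mutant grown at 25 °C; 0% = DMSO wells with yeast and 100% = wells holding no yeast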
tim10-1 conf: growth inhibitors of tim10-1 mutant yeast, confirmation, single concentration, luminescence, S. cerevisiae | AID 463213, 2010 | S. cerevisiae tim10-1 ts strain growth, BacTiter-Glo, 24 h | inhibition, % at 20 µM | 7,400 tested, 56% active | shares compounds with tim10-1 inh;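 active means inhibition of yeast growth at or above a set limit in either of two repeat tests at 20 µM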;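 further: tim10-1 mutant grown at permissive 25 °C to find synthetic lethal compounds; 0% = DMSO yeast wells and 100% = medium wells without yeast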
* = called active by the depositor; x = not tested or not shown. Most compounds without a hit are left out; they make up all but 4.6% or so of the library.

SMILES	NALP3 yeast inh	SKKanGAS inh	PfHsp90 set2	TIM10 inh	tim23-1 inh	tim10-1 inh	tim10-1 conf
CC(=O)Nc1ccc(C)c(NS(=O)(=O)c2cccc(C(F)(F)F)c2)c1	9	-7	1	9	6	8	x
O=C(NCc1cccs1)c1cccnc1Cl	9	-1	-22	4	7	11	x
CC(=O)C1=NN(c2ccccc2)C(c2ccc3c(c2)OCO3)N1c1ccc(N2CCOCC2)cc1 (stereo not drawn)	26	-16	-2	20	17	11	x
COC(=O)C1=C(C(=O)OC)[C@@H]2N(Cc3ccccc3)c3ccccc3[C@@]23C[C@@H](C(=O)OC)N(C(=O)c2cccs2)C3=N1	15	3	-14	18	42	42*	30
O=C(/C=C/c1cccs1)c1cc(Br)ccc1OC(=O)N1CCOCC1	20	0	-14	37	35	56*	43*
O=C1CN(C(=O)N[C@@H](Cc2ccccc2)C(=O)N[C@H](C(=O)O)c2ccccc2)c2ccccc2N1	3	-1	6	-4	5	-1	x
NC(=S)Cc1nc(-c2ccccc2)cs1	1	3	-4	39	42	51*	44*
CCC(C(=O)OCC(=O)Nc1cc(Cl)cc(Cl)c1)c1ccccc1 (stereo not drawn)	9	53*	4	24	29	40*	26
N/C(=N\OC(=O)Cc1ccc(-c2ccccc2)cc1)c1cccnc1	7	4	-68	19	19	47*	39*
O=C(O)CN1C(=O)/C(=C\C(Br)=C\c2ccccc2)SC1=S	9	-4	-8	29	21	43*	35*
CCC(c1ccccc1)c1nnc(NC(=O)c2ccco2)s1 (stereo not drawn)	-1	0	x	8	10	7	x
Cc1cccc2[nH]c3c(N4CCC5(CC4)OCCO5)ncnc3c12	2	4	x	22	33	51*	32*
CCOc1cc(/C=C2/C(=O)ON=C2C)ccc1O	-7	4	28	-20	12	11	x
CCOc1ccc(C(=O)OCC(=O)N2CC(C)OC(C)C2)cc1OCC (stereo not drawn)	3	-1	1	1	5	10	x
CC(c1ccco1)N(C(=O)c1ccccc1NS(=O)(=O)c1cccc([N+](=O)[O-])c1)c1ccccn1 (stereo not drawn)	2	4	1	40	32	42*	34*
CCOC(=O)N1CCN(C(=O)c2ccc(NC(=O)c3ccc(C)cc3)cc2)CC1	8	11	-6	33	38	44*	18
Cc1ccc(C(=O)N2CCCC(N3CCN(c4cccc(C(F)(F)F)c4)CC3)C2)s1 (stereo not drawn)	10	-4	-10	18	35	42*	21
Cc1ccc(C)c(NC(=O)c2nc(-c3ccccc3)n(-c3ccccc3)n2)c1	1	1	3	29	43	43*	28
CC(=O)c1c(C)[nH]c(C(=O)Nc2nc(-c3ccccc3)c(C)s2)c1C	16	5	-6	22	26	43*	28
C=C(C)C1Cc2c(C)nn(-c3nc(C)cc(C)n3)c2C1 (stereo not drawn)	-9	56*	-98	11	24	42*	23
COc1cc(CNc2cccc3[nH]c(C(F)(F)F)nc23)cc(OC)c1	14	34	-20	15	39	42*	19
COc1cc2c(cc1OC)C(COc1ccc(C(C)C)cc1)NCC2 (stereo not drawn)	27	-8	-11	36	38	48*	21
Cc1cc(NC(=O)c2cccc(S(=O)(=O)Nc3cccc(C(=O)O)c3)c2)no1	0	1	12	2	-7	-1	x
COc1ccc(-c2nnc(C)c3nocc23)cc1	13	2	-3	1	3	4	x
Cc1cccc(N2CCN(C(=O)c3ccc(CS(=O)Cc4ccc(Cl)cc4)o3)CC2)c1C (stereo not drawn)	11	17	-37	24	38	54*	7
SMILES	NALP3 yeast inh	SKKanGAS inh	PfHsp90 set2	TIM10 inh	tim23-1 inh	tim10-1 inh	tim10-1 conf
CCCN(CC(=O)Nc1cc(Cl)cc(Cl)c1)CC(=O)Nc1ccc(F)c(F)c1F	3	82*	-22	37	37	51*	29
Cc1ccc(NC(=O)COC(=O)C2CC3CCCC(C2)C3=O)c([N+](=O)[O-])c1 (stereo not drawn)	7	x	19	-2	8	2	x
COc1ccc(/C=C/c2ccc(=O)n(Cc3ccccc3)n2)cc1	13	5	-6	0	22	40*	-1
CCC(C)NC(=O)CN1c2cccc3cccc(c23)S1(=O)=O (stereo not drawn)	22	5	12	1	-2	19	x
O=C(NCc1ccccc1Cl)c1cc2ccccc2oc1=O	15	4	-2	0	20	14	x
CCC(=O)c1ccc(OCC(=O)N2CCN(S(=O)(=O)c3ccc(Cl)s3)CC2)cc1	1	x	17	10	27	17	x
COc1ccc2cc3c(N)nn(C(=O)Cc4ccccc4OC)c3nc2c1	8	-1	-5	8	9	27	x
O=C(COC(=O)C12CC3CC(CC(C3)C1)C2)NC12CC3CC(CC(C3)C1)C2	19	6	2	38	28	41*	39*
CC1Cc2ccccc2N1C(=O)CN1CCN(S(=O)(=O)c2cccs2)CC1 (stereo not drawn)	11	x	1	11	36	48*	21
COC(=O)NNC(=O)COc1ccc2ccccc2c1Br	10	-2	-23	22	30	45*	25
CCOc1ccc(C(c2c(NC(=O)c3ccccc3)sc(C)c2C)N2CCN(CCO)CC2)cc1 (stereo not drawn)	-2	-3	-4	25	26	29	x
CCOC(=O)N1CCN(C2=C(NS(=O)(=O)c3ccccc3)C(=O)c3ccccc3C2=O)CC1	15	28	-24	25	34	55*	15
O=C(NCc1ccccc1)c1ccc(NC(=O)C2CCCO2)cc1 (stereo not drawn)	0	2	9	4	-2	-3	x
Clc1ccc(-c2nnc(Sc3nc4ccccc4o3)c3ccccc23)cc1	24	-4	-34	40	46	42*	17
